This is an account of results in PubChem BioAssay.

“And” between values parts separate entries of the source, which are not always exact repeats. Equal values may be shown once. The source made the active and inactive calls. Unless noted, no rule for the calls is given here.

A short description of experiment [1]: liver-stage malaria parasite growth inhibition, primary screen, cell-based, HepG2, luciferase luminescence, HepG2 viability (AID 624349; in the data active = parasite load remaining mostly below about 12%, no sharp cut-off; inactive = mostly above about 10%;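 also: 100% = mean of DMSO negative control wells on the same plate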). Conditions: P. berghei liver stage in HepG2, luciferase luminescence, concentration not given here; parasite load remaining: stronger effect = lower value; viability: measured here: HepG2 viability without parasites.
The nature of experiment [2]: Cy5 fluorescence interference with SSB-bound oligo, artefact control for HCV NS3 helicase inhibitor project, biochemical, NIH Clinical Collection, E. coli SSB (AID 743268).
The test system of experiment [3] is Hepatitis C virus NS3 helicase. As to the kind of experiment: HCV NS3 helicase inhibitors, primary screen, biochemical, fluorescence polarization, NIH Clinical Collection (AID 743270). Conditions: NS3 helicase binding to Cy5-dT15 DNA, stronger effect = higher value, concentration not given here. Background: Fluorescence polarisation rises when a labelled molecule tumbles more slowly, as on binding a larger partner.

For experiment [4], the target named is Single-stranded DNA-binding protein (Escherichia coli (strain K12)) (UniProt P0AGE0). Description: E. coli SSB displacement from DNA, counter-screen for HCV NS3 helicase inhibitor project, biochemical, fluorescence polarization, NIH Clinical Collection (AID 743271; in the data active = inhibition above about 28%). The note with it: stronger effect = higher value, concentration not given here. Background: The purpose of a counterscreen is to sort out artefacts and off-target activity.

Experiment [5] in a line: fluorescence interference in NS3h assay format, artefact control for HCV NS3 helicase inhibitor project, biochemical, NIH Clinical Collection (AID 743272).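 Also: HCV NS3 helicase with a Cy5 labelled single stranded DNA probe.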 The note with it: fluorescence interference counterscreen, stronger effect = lower value.
The subject of experiment [6] is Neuropilin-2 / VEGF-C interaction (human). Description: inhibitors of NRP2–VEGF-C binding, biochemical, microplate binding format, z-score (AID 743281). Conditions: microplate NRP2/VEGF-C binding assay; stronger effect = lower value.
The nature of experiment [7]: stimulators of nuclear beta-catenin in C2C12, primary screen, imaging, WNT3A-conditioned medium, mouse C2C12, NPC library (AID 1117326; in the data active = nuclear beta-catenin stimulation mostly above about 4.2%, no sharp cut-off; inactive = mostly below about 10%). Conditions: stronger effect = higher value.
Experiment [8] can be described thus: stimulators of insulin release from INS-1E, primary screen, cell-based, 5 mM glucose, NPC library (AID 1117329;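 active = compound raises insulin release from rat beta cells at 5 mM glucose, no numeric limit stated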). The note with it: rat INS-1E insulin secretion, at 10 µM, stronger effect = higher value.
Experiment [9] is described as follows: growth inhibition of GSK3B-pretreated HCT116 cells – cell-based, CellTiter-Glo, 0.2 to 20 µM (AID 1117336;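 active = compounds lowering colon cancer cell viability after pretreatment blocking the GSK3B kinase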). Conditions: HCT116 viability after GSK3B inhibitor, at 20 µM, stronger effect = higher value. A general note: Cellular ATP, detected with luciferase, serves as a proxy for viable cell number.
The nature of experiment [10]: inhibition of endothelial tube formation, primary screen, imaging, VEGF stimulated, CD31 staining, tube area, NPC library (AID 1117340;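 active = compound that reduces growth-factor-driven endothelial tube area in a mixed cell culture, no cutoff stated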). Conditions: VEGF-stimulated ADSC/ECFC co-culture, at 10 µM, stronger effect = higher value.
Experiment [11] in a line: glucagon-like peptide 1 release enhancers, primary assay, NCI-H716 cell line, NPC library (AID 1117341;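 active = compound raises GLP1 secretion from the human gut endocrine cells, with no numeric limit stated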). The note with it: NCI-H716 cells, at 10 µM, stronger effect = higher value.
Experiment [12] in a line: HCT116 colon cancer cell growth inhibition, primary screen, CellTiter-Glo luminescence, NPC library (AID 1117342;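 active = compounds that lower survival of HCT116 colon cancer cells in the luminescence readout, no numeric limit stated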). The note with it: at 20 µM (top of the series).
Experiment [13] in a line: CellTiter-Glo luminescent readout of SW480 viability loss, NPC library primary (AID 1117343;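 active = compounds that lower viability of the colon cancer cells in the luminescence readout, with no numeric limit stated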). Conditions: CellTiter-Glo luminescence; at 20 µM (top of the series).
Experiment [14] in a line: decreased DLD-1 cellular survival, CellTiter-Glo luminescent readout, NPC compound collection, primary HTS (AID 1117346;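 active = compounds that lower survival of DLD-1 colon cancer cells in the luminescence readout, no cutoff given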). Conditions: DLD-1 viability, CellTiter-Glo luminescence; at 20 µM (top of the series).

Turning to `CCc1nn(CCCN2CCN(c3cccc(Cl)c3)CC2)c(=O)n1CCOc1ccccc1`, the parasite load remaining in experiment [1] was 9.1% (inactive) and 13.5% (inactive). In experiment [1], the viability (commonly a read-out of living cells in per cent, often relative to untreated cells) is 58.6% and 64.5%. Also, the results for the fluorescence ratio in experiment [2] and in experiment [5] were 0.98 (inactive) and 0.99 (inactive), respectively. For the same compound, the inhibition (as a rule, the relative decrease from the control value, in per cent) in experiment [3] is -1.19% (inactive); in experiment [4], 3.75% (inactive). For the same compound, in [6], the z-score was 0.854 (inactive). For the same compound, the nuclear beta-catenin stimulation in [7] (at 10 µM) is -1% (inactive); in experiment [7] (stimulation, at 2 µM), 3%. In addition, the insulin secretion stimulation in experiment [8] is -1.1% (inactive). Besides, the viability decrease in experiment [9] was 67.2% (active). For the same compound, the tube area decrease in experiment [10] was 30.7% (inactive). Also, the GLP1 secretion stimulation in experiment [11] was -2.9% (inactive). Also, in [12], the inhibition of viability was 85.7% (active). Moreover, the viability decrease (inhibition) is 91.5% (active) in [13] and 81.3% (active) in experiment [14].

`OCCOCCN1CCN(C2=Nc3ccccc3Sc3ccccc32)CC1`: the parasite load remaining in experiment [1] is 49.4% (inactive) and 94% (inactive) and 56.9% (inactive). The viability in [1] is 95.1% and 77.7% and 206%. Also, the fluorescence ratio in experiment [2] was 1.02 (inactive); in experiment [5], 0.95 (inactive). For the same compound, the inhibition in [3] is 1.98% (inactive); in experiment [4] it was 1.44% (inactive). Besides, in [6], the z-score was 0.105 (inactive). Further, the nuclear beta-catenin stimulation in [7] (at 10 µM) is 3.8% (inactive); in [7] (stimulation, at 2 µM) it was 2.1%. Besides, the insulin secretion stimulation in experiment [8] was 2.8% (inactive). Moreover, the viability decrease in experiment [9] is -12.8% (inactive). For the same compound, the tube area decrease in experiment [10] is 18.9% (inactive). For the same compound, in [11], the GLP1 secretion stimulation is 2.3% (inactive). In experiment [12], the inhibition of viability was 10.6% (inactive). The viability decrease (inhibition) in [13] was 14% (inactive); in experiment [14], 7.8% (inactive).

Consider `CCN1CC(CCN2CCOCC2)C(c2ccccc2)(c2ccccc2)C1=O` (stereo not given), for which the parasite load remaining in experiment [1] is 66% (inactive). Also, the viability in experiment [1] came out at 70.6%. Also, the fluorescence ratio in [2] was 0.9 (inactive); in experiment [5], 0.88 (inactive). The inhibition is -8.95% (inactive) in experiment [3] and 5.91% (inactive) in [4]. In addition, the z-score in experiment [6] is -0.0578 (inactive). Further, the nuclear beta-catenin stimulation is -1.3% (inactive) in experiment [7] (at 10 µM) and -3.1% in [7] (stimulation, at 2 µM). The insulin secretion stimulation in [8] was 0.3% (inactive). Besides, the viability decrease in experiment [9] was 11.2% (inactive). Moreover, the tube area decrease in experiment [10] was -7% (inactive). The GLP1 secretion stimulation in experiment [11] was 3.1% (inactive). Besides, in [12], the inhibition of viability was 17% (inactive). Also, the viability decrease (inhibition) in experiment [13] was 13.5% (inactive); in experiment [14], 4.2% (inactive).

Take `COc1cc(-c2ccc(=O)[nH]n2)ccc1OC(F)F`: the parasite load remaining in [1] was 107% (inactive) and 103% (inactive) and 31.7% (inactive). In experiment [1], the viability is 78.6% and 72.5%. Further, the results for the fluorescence ratio in [2] and in experiment [5] were 0.99 (inactive) and 0.94 (inactive), respectively. The results for the inhibition in experiment [3] and in experiment [4] were -2.77% (inactive) and -0.87% (inactive), respectively. Further, in experiment [6], the z-score was -0.623 (inactive). In addition, the nuclear beta-catenin stimulation in [7] (at 10 µM) is 2% (inactive); in experiment [7] (stimulation, at 2 µM) it was 0.9%. Moreover, the insulin secretion stimulation in experiment [8] is 0.6% (inactive). For the same compound, in experiment [9], the viability decrease is -6.05% (inactive). Besides, the tube area decrease in experiment [10] is 99.9% (active). The GLP1 secretion stimulation in experiment [11] was 11.6% (inactive). The inhibition of viability in experiment [12] is -6.7% (inactive). Also, the viability decrease (inhibition) in experiment [13] was 11.4% (inactive); in experiment [14] it was 4.45% (inactive).

For the compound `Nc1c2c(nc3c1CCC3)CCCC2`, the parasite load remaining in [1] is 74.2% (inactive). Further, the viability in experiment [1] was 68.8%. Besides, the fluorescence ratio in [2] was 0.99 (inactive); in experiment [5], 0.9 (inactive). For the same compound, the inhibition in [3] is 2.77% (inactive); in experiment [4] it was 1.44% (inactive). Also, the z-score in experiment [6] was -0.236 (inactive). In addition, the nuclear beta-catenin stimulation in experiment [7] (at 10 µM) was 0.3% (inactive); in experiment [7] (stimulation, at 2 µM), 0.3%. Besides, the insulin secretion stimulation in experiment [8] is 21.2% (active). Besides, in [9], the viability decrease is -1.35% (inactive). The tube area decrease in experiment [10] was 20.5% (inactive). Besides, the GLP1 secretion stimulation in [11] was 4.4% (inactive). Moreover, the inhibition of viability in [12] is 1% (inactive). In addition, the viability decrease (inhibition) in experiment [13] is 4.4% (inactive); in [14], -5.95% (inactive).
